{"source": "PubChem BioAssay (NCATS)", "note": "“And” between values parts separate entries of the source, which are not always exact repeats. Equal entries are not always repeated. Results filed as inconclusive are left out. Entries that show only a call come without a potency. The source made the active and inactive calls. Calls follow the shape of the dose curve; as a rule, active = well fitted cell-killing curve with a large enough effect; inconclusive = small, poorly fitted or top-dose-only effect, or effect the other way; inactive = no such curve, though single readings can be large or run the other way. Potency is read from the fitted curve at half-maximal effect."}
{"assay": "Viability qHTS for spleen associated tyrosine kinase inhibitor (SYKi) naive MV4-11 cells (AID 1963823); also: nearly all actives have a fitted effect of over 40% in size", "conditions": "MV4-11 AML viability, CellTiter-Glo luminescence, 72 h; series mostly up to 45 µM", "from_the_text": "Department of Medicine, Hematology/Oncology\nUniversity Hospital Frankfurt, Germany.\nTrials have shown promising clinical activity of the selective SYK inhibitor entospletinib in patients with high expressing HOXA9/MEIS1 acute leukemias. As the development of resistance mechanisms is a common problem in the use of targeted drugs, we performed a chemical library screen to identify drug sensitivities in SYK inhibitor resistant AML cells. […] Glucocorticoids are potent immunosuppressants which work in part by inhibiting the transcription of cytokine genes.\nDescribed herein is a viability screen to look for activity in the SYK inhibitor naive cell line against four NCATS compound libraries (MIPE 5.0, NPC, NPACT, and Kinase) totaling 11372 compounds. Active hits were reacquired for confirmation and further secondary assay testing.\nSEQUENCE No. (e.g., 1, 2, 3, etc.); […] (e.g., Cells, Incubation, Reagent, etc.); VALUE; DESCRIPTION.\n1; Media; 2uL; white, solid-bottom Corning assay plate.\n2; Compounds; 23nL; Echo acoustic dispenser.\n3; Cell; 5uL; 500 cells per well.\n4: Incubation; 72hr; 37 C, 5% CO2, 95% humidity.\n5; Reagent; 3uL; CellTiter-Glo reagent (Promega).\n6; Incubation; 10min; room temperature.\n7; Detection; Luminescence; ViewLux plate reader (PerkinElmer).\nNOTES (numbers refer to Sequence numbers above\n1. Quantitative high-throughput screening (qHTS) of small molecule compounds was conducted on naive SYKi MV4-11 cell line.\n2. Twenty-three nanoliter of small molecule compounds were added to each assay plates using the Echo acoustic dispenser (Beckman Coulter).\n3. Cells were seeded into the assay plates at a final density of 500 cells in 5uL of media per well using the Multi-drop Combi dispenser.\n4. Plates were covered with stainless steel gasketed lids and incubated for 72 hours at standard cell culture conditions.\n5. Viability was assessed by adding 3uL of CellTiter-Glo detection reagent (Promega).\n6. Plates were covered with gasket lids and incubated for 10 minutes at room temperature.\n7. Luminescence was measured on a ViewLux plate reader (PerkinElmer)."}
{"smiles": "Cc1c(C2=CCN(C(=O)N(C)C(C)C)CC2)nnn1-c1cccnc1F", "Potency": "inactive"}
{"smiles": "NS(=O)(=O)c1cc(C2(O)NC(=O)c3ccccc32)ccc1Cl", "note": "(stereo not given)", "Potency": "inactive"}
{"smiles": "C#CCN(C)Cc1ccccc1", "Potency": "inactive"}
{"smiles": "CC(C)CCC[C@@H](C)[C@H]1CC[C@H]2[C@@H]3CC=C4C[C@@H](OC(=O)NCCN(C)C)CC[C@]4(C)[C@H]3CC[C@]12C", "Potency": "20.6 µM (active)"}
{"smiles": "COC(=O)C1=CO[C@@H](O[C@@H]2O[C@H](CO)[C@@H](O)[C@H](O)[C@H]2O)[C@@H]2C(CO)=CC[C@H]12", "Potency": "inactive"}
{"smiles": "CN(C)CCn1nnnc1SCC1=C(C(=O)O)N2C(=O)[C@@H](NC(=O)Cc3csc(N)n3)[C@H]2SC1", "Potency": "inactive"}
{"smiles": "C[C@@H]1[C@H]2[C@H](O[C@@H]3O[C@H](CO)[C@@H](O)[C@H](O)[C@H]3O)OC=C(C(=O)O)[C@H]2C[C@@H]1OC(=O)/C=C/c1ccc(O)cc1", "Potency": "inactive"}
{"smiles": "COc1ccc(CCCN2CCC(COC(c3ccccc3)c3ccccc3)CC2)cc1", "Potency": "10.3 µM (active)"}
{"smiles": "Cc1cc(C(C)(C)C)c(O)c(C(C)(C)C)c1", "Potency": "inactive"}
{"smiles": "Cc1cccc(C)c1NC(=O)c1cc(S(N)(=O)=O)c(Cl)cc1O", "Potency": "inactive"}
{"smiles": "C[C@@H]1C[C@H]2[C@@H]3CCC4=CC(=O)C=C[C@]4(C)[C@@]3(Cl)[C@@H](O)C[C@]2(C)[C@@]1(OC(=O)c1ccco1)C(=O)CCl", "Potency": "16.8 µM (active) and 8.33 µM (active)"}
{"smiles": "O=C1N=C(O)CN1/N=C/c1ccc(-c2ccc([N+](=O)[O-])cc2)o1", "Potency": "inactive"}
{"smiles": "Cc1cnc(NS(=O)(=O)c2ccc(N)cc2)nc1", "Potency": "inactive"}
{"smiles": "CC(C)CC1NC(=O)C2CC3(O)c4ccccc4NC3N2C1=O", "note": "(stereo not given)", "Potency": "inactive"}
{"smiles": "C=C1CC[C@H]2C(=C)CC[C@H]3C(=C)C(=O)O[C@@H]3[C@@H]12", "Potency": "4.11 µM (active)"}
{"smiles": "CNc1ccc([N+](=O)[O-])c(Nc2ccc3[nH]ncc3c2)n1", "Potency": "2.59 µM (active)"}
{"smiles": "O=C(c1ccccc1)c1ccccc1", "Potency": "inactive"}
{"smiles": "CC(C)(Oc1ccc(CCNC(=O)c2ccc(Cl)cc2)cc1)C(=O)O", "Potency": "inactive"}
{"smiles": "C[C@@H]1O[C@@H](O[C@H]2[C@H](O)[C@@H](O)[C@H](OC3CCC4(C)C5CCC(C)(C(CO)OC6OC(CO)C(O)C(O)C6O)CC5=CCC4C3(C)C)O[C@@H]2CO)[C@H](O)[C@H](O)[C@H]1O", "note": "(stereo not given in full)", "Potency": "inactive"}
{"smiles": "N[C@@H](CC(=O)N1CCn2c(nnc2C(F)(F)F)C1)Cc1[nH]nc2c(F)c(F)ccc12", "Potency": "inactive"}
{"smiles": "Nc1nc(Cl)nc2c1ncn2[C@@H]1O[C@H](CO)[C@@H](O)[C@H]1F", "Potency": "0.082 µM (active)"}
{"smiles": "O=C(O)CP(=O)(O)O", "Potency": "inactive"}
{"smiles": "CCCCN(CCCC)CC(O)c1cc(Cl)cc2c1-c1ccc(Cl)cc1/C2=C/c1ccc(Cl)cc1", "note": "(stereo not given)", "Potency": "20.9 µM (active)"}
{"smiles": "COC(=O)[C@@H](O)[C@H]1[C@@]2(C)CC3(O)[C@@H](C(=O)[C@H]2O)[C@]24O[C@]25CC(=O)O[C@@H](c2ccoc2)[C@]5(C)CCC4[C@]13C", "note": "(stereo not given in full)", "Potency": "inactive"}
{"smiles": "CC1=CC(=O)CC(C)(C)C1CCC(C)O[C@@H]1O[C@H](CO[C@@H]2OC[C@@H](O)[C@H](O)[C@H]2O)[C@@H](O)[C@H](O)[C@H]1O", "note": "(stereo not given in full)", "Potency": "inactive"}
{"smiles": "CNc1nc(Cc2ccccc2)nc2c1CCNC[C@@H]2C", "Potency": "inactive"}
{"smiles": "C=C1CC2[C@]3(C)C(=C(O)C(=O)[C@@]2(C)[C@]2(C(=O)OC)C(=O)C(C)OC(=O)[C@@]12C)C(C)(C)C(=O)CC3O", "note": "(stereo not given in full)", "Potency": "inactive"}
{"smiles": "CO[C@@]12[C@H](COC(N)=O)C3=C(C(=O)C(C)=C(N)C3=O)N1C[C@@H]1N[C@@H]12", "Potency": "119 nM (active) and 118 nM (active)"}
{"smiles": "C[C@@H]1C(=O)O[C@H]2[C@H](O)C34[C@H]5C[C@@H](C(C)(C)C)C36[C@@H](OC(=O)[C@@H]6O)O[C@@]4(C(=O)O5)[C@@]12O", "note": "(stereo not given in full)", "Potency": "inactive"}
{"smiles": "CO/N=C(/C(=O)N[C@@H]1C(=O)N2C(C(=O)O)=C(CSC(=O)c3ccco3)CS[C@H]12)c1csc(N)n1", "Potency": "inactive"}
{"smiles": "CC12CCC3c4ccc(O)cc4CCC3C1CC(OC1OC(C(=O)O)C(O)C(O)C1O)C2O", "note": "(stereo not given)", "Potency": "inactive"}
{"smiles": "COC(=O)C1=CO[C@@H](O[C@@H]2O[C@H](CO)[C@@H](O)[C@H](O)[C@H]2O)[C@H]2[C@@H]1C=C[C@]21C=C([C@H](C)OC(=O)/C=C/c2ccc(O[C@@H]3O[C@H](CO)[C@@H](O)[C@H](O)[C@H]3O)cc2)C(=O)O1", "Potency": "inactive"}
{"smiles": "CCOc1cc(C(C)(C)C)ccc1C1=NC(C)(c2ccc(Cl)cc2)C(C)(c2ccc(Cl)cc2)N1C(=O)N1CCN(CCCS(C)(=O)=O)CC1", "note": "(stereo not given)", "Potency": "10.3 µM (active)"}
{"smiles": "C[C@@H]1N[C@H]2N(C1=O)c1ccccc1[C@@]2(O)C[C@@H]1C(=O)N[C@@H](C)c2nc3ccccc3c(=O)n21", "Potency": "inactive"}
{"smiles": "CCn1c(=O)c(-c2ccc(-c3cncs3)cc2Cl)cc2cnc(Nc3ccc(N4CCN(C)CC4)cc3)nc21", "Potency": "0.291 µM (active)"}
{"smiles": "CC(=O)c1ccc2c(c1)N(CCCN1CCC(CCO)CC1)c1ccccc1S2", "Potency": "26.6 µM (active)"}
{"smiles": "Nc1cc(=O)[nH]c(N)n1", "Potency": "inactive"}
{"smiles": "CCn1c(=O)c(-c2ccn[nH]2)cc2c(C)nc(N)nc21", "Potency": "1.46 µM (active)"}
{"smiles": "Nc1ncnc2c1ncn2[C@H]1CCCO1", "Potency": "inactive"}
{"smiles": "CC(C)C[C@@H](N)C(=O)N[C@H]1C(=O)N[C@@H](CC(N)=O)C(=O)N[C@H]2C(=O)N[C@H]3C(=O)N[C@H](C(=O)N[C@H](C(=O)O)c4cc(O)cc(O)c4-c4cc3ccc4O)[C@H](O)c3ccc(c(Cl)c3)Oc3cc2cc(c3O[C@@H]2O[C@H](CO)[C@@H](O)[C@H](O)[C@H]2O[C@H]2C[C@](C)(N)[C@H](O)[C@H](C)O2)Oc2ccc(cc2Cl)[C@H]1O", "Potency": "inactive"}
